The subject of the test is phosphomevalonate kinase (Streptococcus pneumoniae D39). Description: S. pneumoniae PMK inhibitors, primary screen, biochemical, mevalonate pathway, pilot trial included (AID 539).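 Also: 0% = full reaction with DMSO carrier and 100% = background rate without enzyme reaction.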 The conditions noted are these: purified PMK, PK/LDH-coupled NADH absorbance 340 nm, at 10 µM, stronger effect = higher value.
Setting [1] is: measured here: pilot screen replicates.

In all, about 65,000 compounds went through this assay and about 320 (0.49%) were called active.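 The calls were made as follows: active = top-ranked compounds by inhibition in the single 10 µM screen, taking a fixed number of the strongest; inactive = the rest, inconclusive results apart.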 For the sample, actives were picked, then their nearest neighbours and some compounds at random.

A word on the inhibition: it is the share of the control response that was lost under treatment.

Take `CCOC(=O)Cc1csc(NC(=O)C(C)(C)C)n1`: the inhibition is 4% (inactive).

For `CC1CCCCC1NC(=O)CCS(=O)(=O)c1cccc2nonc12` (configuration not stated), the inhibition was 0% (inactive).

Turning to `O=C(Cn1nc(Cc2cccnc2)c2ccccc2c1=O)NCC1COc2ccccc2O1` (configuration not stated), the inhibition was 7% (inactive).

On to `CCC1CCCCN1CCCNC(=O)Cn1nc(-c2ccccc2)ccc1=O` (configuration not stated), for which the inhibition is 26% (active).

`c1cnc(NC2C3CC4CC(C3)CC2C4)nc1` (configuration not stated): the inhibition was 7% (inactive).

As to `CCCCNc1nc2c(c(=O)n(C)c(=O)n2C)n1Cc1cccc(OC)c1`, the inhibition was 0% (inactive).

As for `CCOC(=O)C1CCN(C(=O)C2CCN(S(=O)(=O)c3c(C)noc3C)CC2)CC1`, the inhibition was 11% (inactive).

Regarding `COC(=O)c1ccc(Oc2nc(Nc3ccc(F)cc3)nc(N3CCCC3)n2)cc1`, the inhibition is 4% (inactive).

For `Cc1cccc(NC(=O)c2ccc3ccccc3n2)n1`, the inhibition was 0% (inactive). Under setting [1], this compound yielded an inhibition of 0.5%.

Consider `N=c1c2c3c(sc2ncn1N)CCCCC3`, for which the inhibition was 17% (inactive).

`Cn1c(=O)[nH]c(=O)c2c1nc(Br)n2CCCCSc1nc2ccccc2o1`: the inhibition is 8% (inactive).

On to `O=C(COc1ccc2c3c(c(=O)oc2c1)CCC3)NC1CCCCC1`, for which the inhibition was 15% (inactive).

As for `COCCNC(=O)C(C#N)c1nc2ccccc2nc1N1CCN(Cc2ccc3c(c2)OCO3)CC1` (configuration not stated), the inhibition was 2% (inactive).

As to `CCOC(=O)N1CCN(S(=O)(=O)c2cc3c(cc2C)NC(=O)CO3)CC1`, the inhibition is 14% (inactive).

In the case of `Cc1ccccc1CN1CCN(C(=O)c2cccc(F)c2)CC1`, the inhibition is 0% (inactive). The compound further yielded an inhibition under setting [1] of 2%.

Regarding `Cn1c(SCC(=O)N2CCOCC2)nnc1-c1ccc(NC(=O)c2ccccc2F)cc1`, the inhibition is 40% (active).

Turning to `COc1cc(C2C(C(=O)c3sc(C)nc3C)=C(O)C(=O)N2CCN(C)C)cc(OC)c1OC` (configuration not stated), the inhibition was 17% (inactive).

Regarding `COC(=O)CCSc1nccn1Cc1ccccc1`, the inhibition was 0% (inactive).

Turning to `CCOC(=O)C1CCN(C(=O)C2CCN(S(=O)(=O)N3CCCC3)CC2)CC1`, the inhibition was 30% (active).

In the case of `Cc1ccc(S(=O)(=O)N2CCN(C(=O)CCC(=O)NC3CCCc4ccccc43)CC2)cc1` (configuration not stated), the inhibition was 21% (inactive).

Consider `CCc1nnc(NC(=O)c2cccs2)s1`, for which the inhibition was 35% (active).

`C1=C(CCNc2ncnc3c2cnn3-c2ccccc2)CCCC1`: the inhibition is 8% (inactive). In addition, the inhibition under setting [1] came out at 0.5%.

As for `c1ccc(CCN2CN=C(Nc3nc4ccccc4o3)NC2)cc1`, the inhibition was 7% (inactive).

Regarding `CCOC(=O)C1CCN(C(=O)C2CCN(S(=O)(=O)CC)CC2)CC1`, the inhibition is 2% (inactive).

Turning to `C#CCN1CC(C)/C(=N/O)CC1C` (configuration not stated), the inhibition was 7% (inactive).

Consider `CCOC(=O)c1[nH]c2ccc(OC)cc2c1NC(=O)CCN1CCN(Cc2ccccc2)CC1`, for which the inhibition is 6% (inactive).

Take `N#Cc1ccccc1-n1c(N)c(C(=O)N2CCCC2)sc1=S`: the inhibition was 4% (inactive).

Regarding `COc1ccccc1NC(=O)C1=C(C)NC2=C(C(=O)CCC2)C1c1ccc(C)o1` (configuration not stated), the inhibition is 26% (active).

As to `CCOc1ccc2[nH]c(=O)c(CN(CCCO)C(C)=O)cc2c1`, the inhibition was 20% (inactive).

Regarding `O=C1c2ccccc2C(=O)N1c1ccccc1S(=O)C(F)(F)F` (configuration not stated), the inhibition is 12% (inactive).

As to `CCCCCOC(=O)C1=C(C)Nc2nnnn2C1c1ccc(OC)c(OC)c1OC` (configuration not stated), the inhibition is 11% (inactive).

Regarding `CCN(CC)S(=O)(=O)c1cccc(C(=O)NCC(=O)OCC(=O)NCc2ccccc2)c1`, the inhibition is 0% (inactive).

Turning to `Cc1nc2nc[nH]n2c(=O)c1NC(=O)c1cccc(OCC(C)C)c1`, the inhibition is 12% (inactive).

As for `Cc1ccc(S(=O)(=O)N2CCOCC2)cc1C(=O)NCc1ccc(F)cc1`, the inhibition was 8% (inactive).

As for `CCC(C)n1[nH]c(=O)cc1N` (configuration not stated), the inhibition was 5% (inactive).

As for `Cn1c(SCC(=O)Nc2cccc(O)c2)nnc1-c1ccc(S(=O)(=O)N2CCOCC2)cc1`, the inhibition is 0% (inactive).

Take `Cc1nn2c3cc(N4CCOCC4)ccc3nc2c2ccccc12`: the inhibition was 0% (inactive).

For `COc1ccc(OC)c2[nH]c(=O)c(CCNC(=O)C(C)(C)C)cc12`, the inhibition is 7% (inactive).

As for `COc1ccc(CCn2nnnc2C(c2ccccc2)N2CCN(C)CC2)cc1OC` (configuration not stated), the inhibition was 18% (inactive).

For the compound `CCn1ncc(Br)c1C(=O)Nc1cc(C)ccc1F`, the inhibition was 6% (inactive).

For the compound `c1ccc(CCn2nnnc2CN2CCN(C3CCCC3)CC2)cc1`, the inhibition was 0% (inactive). Besides, the inhibition under setting [1] is 0.5%.

As to `CCOC(=O)c1cccc(NC(=O)CN(c2ccc(C)cc2)S(=O)(=O)c2c(C)noc2C)c1`, the inhibition was 13% (inactive).

With `COc1ccc2[nH]c3ccc(OC)cc3c2c1`, the inhibition was 6% (inactive).

`CCC(=O)c1ccc(OCC(O)CN2CCN(c3cccc(C(F)(F)F)c3)CC2)cc1` (configuration not stated): the inhibition was 0% (inactive).

For the compound `c1csc(-c2nc(-c3ccncc3)no2)c1`, the inhibition was 0% (inactive).

Regarding `COc1ccc(NC(=O)C2CCCN(S(=O)(=O)c3cccc4cccnc34)C2)cc1` (configuration not stated), the inhibition was 8% (inactive).

For the compound `O=C1CSC(=O)N1CCOCCN1C(=O)CSC1=O`, the inhibition was 8% (inactive).

Turning to `O=C(O)CCN1C(=O)CC2(CCCCC2)C1=O`, the inhibition is 12% (inactive).

On to `CCOc1ccc(CNC(=O)C2CCC(=O)N2C2CCCC2)cc1OC` (configuration not stated), for which the inhibition was 11% (inactive).

Consider `O=C(Nc1ccc(S(=O)(=O)N2CCCC2)cc1Cl)C1=COCCO1`, for which the inhibition was 14% (inactive).

In the case of `CCOC(=O)CSc1nc2c(c(=O)n(Cc3ccccc3Cl)c(=O)n2C)n1C`, the inhibition is 5% (inactive).

Consider `CCOC(=O)c1nnn(-c2nc(OC)nc(N(C)C)n2)c1-c1ccccc1`, for which the inhibition was 17% (inactive).

In the case of `CC1CCc2c(sc(NC(=O)c3ccc(Cn4cc(Br)cn4)o3)c2C(N)=O)C1` (configuration not stated), the inhibition is 0% (inactive).

For the compound `CC(=O)C1C(c2ccc(Cl)cc2)NC(=O)NC1(O)C(F)(F)F` (configuration not stated), the inhibition is 7% (inactive).

With `Cc1cc(NC(=O)Cn2nc(C(F)(F)F)c3c2CCCC3)no1`, the inhibition is 3% (inactive).

In the case of `CCC1CCCCN1CCNC(=O)c1[nH]c(C)c(C(C)=O)c1C` (configuration not stated), the inhibition is 1% (inactive).

For `Cc1ccccc1C(=O)Nc1cccc(-c2nnc(SCC(=O)O)n2C)c1`, the inhibition was 7% (inactive).

As to `COc1ccc(S(=O)(=O)N2CCC(C(=O)N3CCOCC3)CC2)cc1OC`, the inhibition is 8% (inactive).

On to `CCCN(c1ccc(C(C)C)cc1)S(=O)(=O)c1c(C)[nH]c(=O)[nH]c1=O`, for which the inhibition is 8% (inactive).

For the compound `COCCN(CC(=O)Nc1ccccc1C)S(=O)(=O)c1ccc(S(=O)(=O)N2CCCC2)cc1`, the inhibition is 10% (inactive). Under setting [1], the inhibition is 2.5%.

On to `CCC(CC)C(=O)Nc1cccc(C(=O)N2CCCC2)c1`, for which the inhibition was 4% (inactive).

Turning to `Cc1ccc(-c2ccc(=O)n(CC(=O)NCCCN3CCCCC3)n2)cc1`, the inhibition was 18% (inactive).

`Fc1ccc2nc(Nc3nc4c(s3)CCCC4)sc2c1`: the inhibition was 8% (inactive).

Consider `Cc1ccccc1-n1nnc2c(=O)oc3ccccc3c21`, for which the inhibition was 10% (inactive). For the same compound, the inhibition under setting [1] amounted to 4%.

As for `C=CCn1c(C)cc(C(=O)CN2C(=O)c3ccccc3C2=O)c1C`, the inhibition is 13% (inactive).

In the case of `O=C(CSc1nnnn1-c1ccc2c(c1)CCC2)Nc1ccc2c(c1)OCCO2`, the inhibition was 0% (inactive).

With `COc1ccccc1NC(=O)C1=C(C)Nc2ncnn2C1c1ccc(C)o1` (configuration not stated), the inhibition is 3% (inactive). Under setting [1], this compound yielded an inhibition of 2.5%.

Consider `CC1(C)CC(=O)C=C(NC2CC(C)(C)NC(C)(C)C2)C1`, for which the inhibition was 8% (inactive).

As to `CCOCCCN1C(=O)CN(C2CCCCC2)C(=O)C1c1ccc(OCC)c(OC)c1` (configuration not stated), the inhibition is 29% (active).

For the compound `COc1ccc(C2C(C(=O)Nc3ccccc3OC)=C(C)Nc3nnnn32)c(OC)c1` (configuration not stated), the inhibition is 8% (inactive).

Turning to `CC(=O)N1CCN(C(=O)Nc2cccc(C(F)(F)F)c2)CC1`, the inhibition is 17% (inactive).

As for `COc1ccc(C(c2nnnn2C2CCCCC2)N2CCN(c3ccccc3F)CC2)cc1` (configuration not stated), the inhibition was 3% (inactive).

Take `CC(C)C(NC(=O)c1cccc(S(=O)(=O)N2CCOCC2)c1)C(=O)NCCc1ccccn1` (configuration not stated): the inhibition was 11% (inactive).

For `CCOC(=O)N1CCN(Cc2nc3c(c(=O)n(C)c(=O)n3C)n2Cc2ccccc2)CC1`, the inhibition was 2% (inactive). This compound showed an inhibition under setting [1] of 1%.

With `NC(=O)C1CCN(C(=O)c2ccc(C(F)(F)F)cc2)CC1`, the inhibition was 12% (inactive).

In the case of `Fc1c(F)c(C(F)(F)F)c(F)c(F)c1N1CCN(c2ccc3nnc(C(F)(F)F)n3n2)CC1`, the inhibition is 0% (inactive).

For the compound `Cn1c(=O)c2c(nc(N3CCCCCC3)n2CC(O)COc2ccc(Cl)cc2)n(C)c1=O` (configuration not stated), the inhibition is 7% (inactive).

Turning to `COc1ccccc1N1CCN(c2nc3ccccc3n3nnnc23)CC1`, the inhibition was 7% (inactive).

`COc1ccc(N(CC(=O)NC2CCCCCCC2)S(=O)(=O)c2c(C)nn(C)c2C)cc1`: the inhibition was 10% (inactive).

With `Cc1ccc(C)n1C(Cc1ccccc1)C(=O)O` (configuration not stated), the inhibition was 7% (inactive).

For `Clc1ccc(Cn2ncc3c(NCc4cccnc4)ncnc32)cc1`, the inhibition was 9% (inactive). In addition, the inhibition under setting [1] worked out at 1.5%.

Regarding `CC(C)N(C(=O)Cn1c(SCC(=O)N2CCN(c3ccccc3)CC2)nc2ccccc21)C(C)C`, the inhibition was 4% (inactive).

Turning to `CCc1nnc(NC(=O)CCC(=O)O)s1`, the inhibition is 0% (inactive).

Turning to `COc1cc(OC)cc(C(=O)Nc2ncc3c(n2)CC(C)(C)CC3=O)c1`, the inhibition was 11% (inactive).

`CCOc1ccc(CNC(=O)C2CC(=O)N(C3CCCC3)C2)cc1OC` (configuration not stated): the inhibition was 8% (inactive).

Regarding `Cc1ccc(C)c(NC(=O)C2CCCN2C(=O)OC(C)(C)C)c1` (configuration not stated), the inhibition was 0% (inactive).

For `Cn1c(=O)oc2cc(S(=O)(=O)N3CCC(C(=O)Nc4ccc(OC(F)(F)F)cc4)CC3)ccc21`, the inhibition is 14% (inactive). This compound also had an inhibition under setting [1] of 2%.

With `COC(=O)CSc1nc(C2CC2)nc2ccccc12`, the inhibition is 15% (inactive).

On to `O=C(Nc1cccc2c1CCCC2)C1CCN(C(=O)NC2CCCCC2)CC1`, for which the inhibition was 13% (inactive).

On to `Nc1c(C(=O)NCc2ccccc2)nnn1Cc1cccc(Cl)c1`, for which the inhibition was 0% (inactive).

With `CCc1nnc(NC(=O)CSc2nnc(COc3ccc(C#N)cc3)n2-c2ccccc2)s1`, the inhibition is 4% (inactive).

For the compound `COc1ccc(OC)c2c1sc(=NC(=O)CN1C(=O)CCC1=O)n2C`, the inhibition is 12% (inactive).

`COc1ccccc1NC(=O)CN1CCN(S(=O)(=O)c2ccc(Br)cc2)CC1`: the inhibition was 5% (inactive).

Take `CCc1ccccc1NC(=O)c1cccs1`: the inhibition is 7% (inactive).

Turning to `Cc1ccc(C(=O)NC2CC(C)(C)NC(C)(C)C2)c(C)c1`, the inhibition is 1% (inactive).

As to `CCOc1cc2[nH]c(=S)n(CCCN3CCCC3=O)c(=O)c2cc1OCC`, the inhibition is 14% (inactive).

For `O=C(NCCCN1CCCCCC1)C1CC(=O)N(C2CCCC2)C1` (configuration not stated), the inhibition is 12% (inactive).

(Values after PubChem BioAssay AID539 (SRMLSC, 2006).)
